# Mcl1-Noxa inh: Mcl-1/Noxa interaction inhibition; Q07820; TR-FRET Mcl-1/Noxa peptide binding, 2 h; inhibition, % at 21.7 µM; 1.5% of 220,000 active; AID 1022;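 active = compounds that cut the protein-peptide binding signal by more than 50% relative to plate controls in a single-dose test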;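 note: His-tagged Mcl-1 with rhodamine Noxa BH3 peptide and terbium anti-His antibody; 0% = Mcl-1 plus Noxa peptide wells and 100% = peptide-only wells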
# Mcl1 Bid PPI: disrupts binding of human Mcl-1 to Bid peptide; TR-FRET Mcl-1/Bid-Dy647 peptide binding, 1536-well; inhibition, % at 21.7 µM; Q07820; 0.97% of 220,000 active;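 active = compounds that cut the binding signal by more than half at the single screening dose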;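 note: His-tagged Mcl-1 with europium anti-His antibody binding Bid BH3 peptide; 0% = Mcl-1 plus peptide wells and 100% = peptide-only wells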
# eIF4E 4G PPI: blocks eIF4E binding to eIF4G | P63073+Q04637 | TR-FRET eIF4E-eIF4GI(517-606) binding, 2 h | inhibition, % at 21.7 µM | 0.37% of 220,000 active | AID 782;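 note: 0% = full FRET control wells and 100% = background wells lacking eIF4GI fragment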
# 14-3-3 Bad PPI: disrupts binding of bovine 14-3-3 zeta to phospho-Bad peptide. 0.71% of 220,000 active. inhibition, % at 21.7 µM. TR-FRET 14-3-3zeta/Dy647-pBad peptide displacement, 1 h. P63103;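 active = inhibition above about 70%, limit read from the data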;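 note: 0% = full 14-3-3 plus peptide FRET controls and 100% = background without 14-3-3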
# Target sequence (P63103 whole entry, looked up): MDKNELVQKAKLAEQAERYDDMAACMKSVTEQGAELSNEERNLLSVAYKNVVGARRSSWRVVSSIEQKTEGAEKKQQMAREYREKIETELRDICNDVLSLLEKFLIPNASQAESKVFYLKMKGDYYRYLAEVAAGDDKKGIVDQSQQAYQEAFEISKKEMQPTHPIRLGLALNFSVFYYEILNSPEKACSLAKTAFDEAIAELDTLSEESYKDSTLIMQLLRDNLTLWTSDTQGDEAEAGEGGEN
# p47phox inh: inhibitors of human p47phox binding; P14598; p47phox/p22phox peptide binding, fluorescence polarization, 2 h; inhibition, % at 24.7 µM; 0.53% of 220,000 active;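 note: 0% = p47phox with labelled peptide and 100% = labelled peptide alone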
# Bim-Mcl-1: disrupts Bim peptide binding to human Mcl-1; Q07820; 0.1% of 190,000 active; inhibition, % at 10 µM; Bead-based flow cytometry, Bim peptide-Mcl-1 binding; AID 1009; in the data active = inhibition above about 40%;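 note: 0% = no compound tracer wells and 100% = peptide blocker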
# Starred values were filed as active, the others as inactive; / = no result shown; + = active, no number. Hits are enriched below; roughly 3.3% of the tested compounds scored in any of these assays.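 Rule for the calls, unless noted: active = inhibition above about 30% (limit read from the data); inactive = the rest.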
SMILES,Mcl1-Noxa inh,Mcl1 Bid PPI,eIF4E 4G PPI,14-3-3 Bad PPI,p47phox inh,Bim-Mcl-1
COc1ccc2[nH]c(C)cc(=O)c2c1,13,23,-1,8,-2,0
CCCCN(C)CCC(=O)Nc1ccc(F)c(F)c1,28,-20,2,-5,-2,-3
CCCCNC(=O)COC(=O)c1cc(Br)ccc1Cl,-1,-5,2,1,-4,-5
NC(=O)c1cc(N)ccc1N1CCCC1,23,-26,-2,2,140*,-2
O=C(Nc1ccc(Cl)c([N+](=O)[O-])c1)c1ccncc1,4,2,4,-4,-9,-2
CCOC(=O)C(C(=O)OCC)c1cc(Br)c2noc3c2c1C(=O)c1ccccc1-3,57*,-14,6,-10,0,42*
Cc1ccc2[nH]c(C(=O)O)c(NC(=O)[C@@H]3C[C@@H]3c3ccccc3)c2c1,28,-11,0,-15,113*,/
COC(=O)c1ccc2nc(NC(=O)C(C)(C)C)sc2c1,-19,-2,2,1,-1,-2
Cc1nn(CC(=O)N/N=C/c2ccc3c(c2)OCO3)c(C)c1Br,-4,-13,3,80*,4,-7
Cc1nnc2n1NC(c1ccc(Cl)cc1)C(C(=O)N1CCC(C)CC1)S2 (centres undefined),2,-31,-7,-11,2,0
Cc1ccc(-c2noc(-c3ccccc3C(=O)N3CCCC3)n2)cc1,6,-14,0,-4,-9,1
CC(=O)C(C(C)=O)c1c(Cl)c(O)c(O)c2c(C(=O)c3ccccc3)coc12,56*,1,-2,12,-1,0
CNC(=O)/C=C1\NC(C)(C)Cc2ccccc21,15,-15,-1,30,-15,-2
Cc1cc(C)c(C2=NOC3C4CCC(C4)C23)c(C)c1 (centres undefined),1,-2,5,4,-3,-6
Cc1ccc(-n2c(SCC(=O)N3CCOCC3)nnc2-c2ccncc2)cc1C,-7,-56,-6,-3,-8,/
CCOC(=O)N1CCN(C(=O)c2ccc(CS(=O)(=O)c3ccccc3OC)o2)CC1,59*,-44,-3,-2,-1,2
CC(C)CNc1nc(Oc2ccc(=O)[nH]n2)nc(N(C)C)n1,-8,-29,-9,91*,+,-3
Nc1nc(SCc2ccc([N+](=O)[O-])cc2)nc2nc3c(cc12)CCCC3,5,79*,-5,13,-14,2
CC(C)c1nnc(NC(=O)Cc2cccs2)s1,7,28,2,9,-2,-1
Cc1ccc(CN2CCN(Cc3nc4ccccc4nc3C)CC2CCO)cc1 (centres undefined),12,-32,-2,-10,-5,/
Cc1ccc2[nH]c(C(=O)O)c(NC(=O)CN3CCN(c4cccc(C)c4C)CC3)c2c1,13,24,-2,-13,-6,5
NC(=S)N/N=C1\CCOc2ccc(F)cc21,-7,-67,3,-6,-5,/
COc1cccc(Cn2c(=O)c3[nH]cnc3n(-c3ccccc3C)c2=O)c1,19,-4,-1,9,3,/
CCOC(=O)C(=CNc1ccc(Oc2cccnc2)nc1)C(=O)OCC,5,-15,3,-7,38*,/
CCCCCn1c(N)c(-c2nc3ccccc3s2)c2c([N+](=O)[O-])nn(CC)c(=O)c21,-6,-6,-9,3,-6,-1
COC(=O)c1ccc(CSc2nc(-c3ccccc3)cs2)o1,80*,-4,3,-11,-11,-2
c1csc(Cc2nn3c(-c4n[nH]c5c4CCC5)nnc3s2)c1,54*,-17,-9,0,-12,2
CC(=O)n1cc(-c2ccncc2)c2ccccc21,11,11,0,36,-2,0
CCc1cc2c(=O)nc3n(c2s1)Cc1ccccc1/C3=C(/O)c1ccccc1Cl,13,-1,-5,-1,74*,2
Cc1ccc(C23CC4CC(CC(CN)(C4)C2)C3)cc1,-5,8,86*,-4,-4,1

# Bioassay records (PubChem BioAssay)
